Assay outcomes from PubChem BioAssay.
This is one part of a sample in which hits are shown more often than they occur.
Pf Dd2 inh – inhibitors of Plasmodium falciparum Dd2 growth; P. falciparum Dd2 growth, SYBR Green, 72 h; Potency, µM (highest dose often 28.9 µM), inactives show top-dose activity, negative = inhibition, usual class: inhibitors; 120,000 tested, 4.3% active; active = well fitted inhibition curve with a large enough effect;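 note: plate controls were DMSO vehicle for no effect and reference drug for full effect; nearly all actives have a fitted effect of over 65% in size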
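Readout: SYBR Green fluorescence, 485 nm excitation, 535 nm emission, after ~16 h lysis at 37C. Before that, Dd2-infected red cells (2.5% hematocrit) grew 72 h with compound, 29 uM top final concentration.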
Numbers without * were called inactive; i = inactive; [ ] = remark or other dose. Potency is the fitted concentration of half-maximal effect.

SMILES | Pf Dd2 inh
CCOC(=O)c1c(C)oc2nc(C)nc(NCCc3ccc(OCC)cc3)c12 | i[5.79 µM]
COc1ccc(-c2nc3cc(C)ccc3cc2CN2CCCC(CO)C2)cc1OC (centres undefined) | -20%
CC(=O)N1CCC(C2CCN(Cc3ccccc3C#N)C2)CC1 (centres undefined) | -30%
COCCN1CCC2(CCC1=O)CCN(C(=O)Nc1ccc(C)cc1C)CC2 | 22%
CCOc1ccc(CNC(=O)C2CCN(c3nn4c(=O)cc(C)nc4s3)CC2)cc1 | 22%
COc1cccc(C(=O)N2CCCC(n3cc(-c4noc(C)n4)nn3)C2)c1 (centres undefined) | i
O=C(NC1CCN(c2cc(-c3ccc(F)cc3)[nH]n2)C1)c1cccc(Cl)c1 (centres undefined) | i
COc1cc(=O)n2c(c1C(=O)Nc1ccc(C)cc1)CCCC2 | i
COc1ccc(-n2nc(C(=O)N3CCCCC3C)c3c4ccccc4n(C)c3c2=O)cc1Cl (centres undefined) | 23%
O=C(c1ccc2oc(-c3ccc(C(F)(F)F)cc3)nc2c1)N1CCOCC1 | -13%
CC(NC(=O)c1ccc(-c2ccccc2Cl)o1)c1ncnn1C (centres undefined) | -19%
CN(C)CCNc1cc(-c2ccc3ccccc3n2)c2cc[nH]c2n1 | 13µM*
CCOC(=O)c1c(S(=O)(=O)N2CCCC(C(=O)Nc3cc(C)ccn3)C2)c(C)n(C)c1C (centres undefined) | i
Cc1cc(C)c(NC(=O)CSC2=Nc3ccccc3C3=NC(CC(=O)NCc4cccs4)C(=O)N23)c(C)c1 (centres undefined) | 13µM*
Cc1ccc(NC(=O)CN2C(=O)NC3(CCCCC3)C2=O)c(C)c1 | 3%
CCc1ccc2oc(C(=O)Nc3nonc3CC)c(C)c2c1 | -22%
COCCNc1oc(-c2ccccc2)nc1S(=O)(=O)c1ccc(Br)cc1 | -13%
CCOc1cc(C(=O)Nc2ccc3nc(N4CCN(C)CC4)cc(C)c3c2)cc(OCC)c1OCC | 3.2µM*
Cc1ccc(C2=NC3(CCN(C(=O)c4ccc(F)c(Cl)c4)CC3)ON2)cc1 | -6%
O=C1CCN(S(=O)(=O)c2ccccc2)CCCC(C(=O)N2CCCCCC2)CCN1 (centres undefined) | 20%
CN(C)c1ccc(NC(=O)Cn2cccc2-c2nc(-c3ccc4c(c3)OCO4)no2)cc1 | 7%
COc1cccc(C(=O)Nc2ccc3c(N4CCOCC4)ncnc3c2)c1 | -17%
CN(C)CCNC(=O)C[C@@H]1CCNC[C@@H]1Cc1cc(-c2ccc(C(C)(C)C)cc2)on1 | i
OCc1cccc(-c2ccc3ncc(Nc4ccc(OCCN5CCCC5)cc4)n3n2)c1 | 0.79µM*
Cn1cc(-c2cc3n(n2)CCC(=O)N3CC(=O)O)c2ccccc21 | 26%
SMILES | Pf Dd2 inh
CC(=O)N1CCc2ccc(S(=O)(=O)N3CCCc4ccccc43)cc2C1 | -9%
COC(=O)C1=C(C)N=C2SC=C(CC(=O)NCCC(C)C)N2C1c1ccsc1 (centres undefined) | i
CCc1nc2c(c(-c3ccc(OC)cc3)n1)CN([S+](=O)([O-])c1cccc(OC)c1)CC2 | -24%
Cc1cccc(NC(=O)c2sc3nc4c(cc3c2N)CN(C(C)C)CC4)c1 | 11µM*
COc1cccc(CN2CC(Oc3ccccc3C(=O)NC3CC3)C2)n1 | 4µM*
COc1ccc(OCC2c3cc(OC)c(OC)cc3CCN2C(=O)COc2ccc(Cl)cc2Cl)cc1 (centres undefined) | 10µM*
O=C(O)CCCC(=O)N1Cc2ccccc2CC2(CCCCN2CC2CCOCC2)C1 (centres undefined) | 12%
CC[C@H]1CN(C(=O)c2ccccc2)CC[C@H]1CC(=O)N1CCOCC1 | -12%[44.1 µM]
Cc1ccccc1-c1cc(-c2cn[nH]c2)c2cncn2c1 | -26%[44.1 µM]
CN(C)c1nc(-c2ccccc2)nc2c1CCN(C(=O)C1CCOC1)C2 (centres undefined) | -16%
COc1ccc(CNS(=O)(=O)c2cc3c(cc2Cl)NC(=O)CO3)cc1 | 38%[0.594 µM]
Cc1ccc(C)c(NC(=O)c2nc(S(C)(=O)=O)ncc2N(Cc2ccc(C(C)(C)C)cc2)Cc2ccco2)c1 | 2.5µM*
CN(Cc1cccnc1)c1nc2c(c(=O)[nH]1)CCN(Cc1ccc(Cl)cc1)CC2 | -10%[5.79 µM]
CC1=C[C@@H](CNC(=O)COc2ccccc2)[C@H](C(C)C)C[C@H]1CC(=O)NCCN1CCOCC1 | i
CC(C)c1nc2c(c(-c3ccc(Cl)cc3)n1)CCN(Cc1cccc3ccccc13)CC2 | 11µM*
Cc1nc(N2C(=O)c3oc4ccccc4c(=O)c3C2c2cccc(OCCC(C)C)c2)sc1C (centres undefined) | i
Cc1nn2c(c1-c1ccccc1OCc1ccccc1)N(C(=O)C(C)C)CCC2 | i
Cc1ccc2oc([C@H]3CCN(Cc4cccs4)C3)nc2c1 | i
Cc1ccc(NC(=O)Cn2nnc3sc4c(c3c2=O)CCCC4)c(C)c1 | 3%
O=C(Nc1cccc(Cl)c1)c1cnc2sc(N3CCCC3)nn2c1=O | -12%
O=C(CN1C(=O)CCC1=O)N1CCCCCCn2c(nnc2-c2ccc(F)cc2)CC1 | i
CC(=O)N1CC[C@H](c2nnc(Cc3c[nH]c4ccccc34)o2)C1 | -9%[44.1 µM]
COc1cccc(-c2cc(C(=O)Nc3ccc(F)cc3)[nH]n2)c1 | 2.5µM*
O=C(Cn1cccc1-c1nc(-c2ccc3c(c2)OCO3)no1)Nc1cc(F)cc(F)c1 | 5µM*
CS(=O)(=O)c1ccc(CC(=O)N[C@@H]2COCC[C@@H]2OCC2CC2)cc1 | 3%
SMILES | Pf Dd2 inh
O=C(NCc1cccnc1)C1CCN(C(=O)N2CC3CC(C2)[C@H]2CCCC(=O)N2C3)CC1 (some centres undefined) | 30%
CCCN1CCN(CCCNC(=O)c2ccc3c(c2)sc2nc(-c4ccc(OCC)cc4)cn23)CC1 | 1.3µM*
COc1ccc(CNC(=O)c2cnc3c(c2)N(C(=O)Cc2ccc(C(C)C)cc2)CCC3)cc1OC | i
CC(=O)N1[C@H]2CC[C@@H]1c1cnc(-c3ccc(F)cc3)nc1C2 | i
CN(Cc1ccccc1)C(=O)CCS(=O)(=O)c1ccc2c(c1)oc(=O)n2C | 66%
CCc1cc(=O)n(CC(=O)N(C)c2cccc(C)c2)c(-c2ccccc2)n1 | -9%
COc1ccccc1NC(=O)C(=O)c1cc(C)n(-c2cc(C)cc(C)c2)c1C | 24%
O=C1CO[C@H]2CN(C3CCOCC3)C[C@H]2N1Cc1ccncc1 | 5%[44.1 µM]
COc1ccc(S(=O)(=O)NCc2ccc(C(=O)NCc3ccccc3)cc2)cc1 | -6%
CCCNC(=O)CCc1ccnc(N2CCCC2)c1 | -26%
COc1ccc(-c2cc(C(=O)NCc3ccc(C)cc3)c3cc(C(C)C)ccc3n2)cc1 | 27%
CC(C)N1CC[C@H](c2nc3ccc(C#N)cc3[nH]2)C1 | -16%[44.1 µM]
COc1ccc(NC(=O)c2ccc(-c3cccc(Cl)c3C)o2)cc1 | 10%
Cn1cnc(S(=O)(=O)N2CCCCC2c2nc(C3CC3)n[nH]2)c1 (centres undefined) | 9%
Cc1ccc(-n2ncc(C(=O)NCc3ccco3)c2C2CCN(C(=O)OC(C)(C)C)CC2)cc1C | 11µM*
Cc1ccc(-c2[nH]ncc2CN)cc1 | -24%
Cc1nc(C2(C)CCN(S(=O)(=O)c3c(C)noc3C)CC2)no1 | -8%
O=c1[nH]c(N2CCOCC2)nc2c1CCN(Cc1ccc(Cl)cc1F)CC2 | 0.32µM*
CCN1CCN(CCCNC(=O)Cn2c(-c3cccs3)cc3cc(Cl)ccc32)CC1 | 11µM*
